Bioassay records (PubChem BioAssay)
In the library only some 10% were active in any assay of this set; here they are far more common.
VP16 counter – VP16 counterscreen qHTS for inhibitors of ROR gamma transcriptional activity. Drosophila S2 Gal4-VP16 UAS-luciferase, luminescence, 20 h. Potency, µM (titrated, usually from 53.6 µM), for the others: at the highest dose activity, negative = inhibition, hits mostly inhibitors. 3.5% of 310,000 active;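 note: Gal4-VP16 expression switched on by copper sulfate through the metallothionein promoter; % is set by controls: 0 for no effect and ±100 for the full control effect; nearly all actives have a fitted effect of over 50% in size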
RORgamma inh – qHTS for inhibitors of ROR gamma transcriptional activity; Nuclear receptor ROR-gamma (Mus musculus), P51450; Drosophila S2 Gal4-RORgamma UAS-luciferase reporter, 20 h; Potency, µM (top dose mostly 53.6 µM), for the others: top-dose activity change, negative = inhibition, most hits filed as inhibitors; 5.4% of 310,000 active; note: % is set by controls: 0 for no effect and ±100 for the full control effect; nearly all actives have a fitted effect of over 60% in size
Target sequence (P51450 whole entry, looked up, the tested form may be a part): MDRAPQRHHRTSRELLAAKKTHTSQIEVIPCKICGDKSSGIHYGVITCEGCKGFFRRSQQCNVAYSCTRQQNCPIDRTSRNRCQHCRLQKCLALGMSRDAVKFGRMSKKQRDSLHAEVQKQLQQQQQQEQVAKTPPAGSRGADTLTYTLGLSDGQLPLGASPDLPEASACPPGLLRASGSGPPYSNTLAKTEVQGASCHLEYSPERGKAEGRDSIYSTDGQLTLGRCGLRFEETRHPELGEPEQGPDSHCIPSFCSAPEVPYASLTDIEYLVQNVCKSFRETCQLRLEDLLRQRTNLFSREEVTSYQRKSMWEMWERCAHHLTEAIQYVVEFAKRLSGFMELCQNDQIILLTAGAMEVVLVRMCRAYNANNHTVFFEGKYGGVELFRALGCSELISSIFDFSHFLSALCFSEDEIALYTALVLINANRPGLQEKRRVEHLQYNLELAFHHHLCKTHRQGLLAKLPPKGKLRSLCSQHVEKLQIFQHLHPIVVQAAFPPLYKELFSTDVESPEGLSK
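Luciferase reporter read in Schneider cells carrying Gal4-RORγ (mouse) and UAS-Photinus luciferase; cells given compound 1 h before 700 uM copper sulfate induction, then incubated 20 h at ambient temperature.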
KB-V1 MDR tox – qHTS assay for MDR1-selective chemotherapeutics: Primary screen using the drug-selected MDR subline cells KB-V1 | KB-V1 MDR cells viability, CellTiter-Glo, 72 h | 3.4% of 400,000 active | Potency, µM (top dose mostly 46.1 µM), hits mostly cytotoxic; note: % is set by controls: 0 for no effect and ±100 for the full control effect; nearly all actives have a fitted effect of over 60% in size
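qHTS viability screen in drug-selected KB-V1 MDR cells: 72 h compound treatment at 37 degrees C, ATP luminescence end point.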
KB-3-1 tox – qHTS assay for MDR1-selective chemotherapeutics: Primary screen using the parental adenocarcinoma cell KB-3-1. KB-3-1 viability, CellTiter-Glo ATP luminescence, 72 h. 1.4% of 400,000 active. Potency, µM (top dose mostly 46.1 µM), most hits filed as cytotoxic. AID 1347075, 2019; note: % is set by controls: 0 for no effect and ±100 for the full control effect; nearly all actives have a fitted effect of over 60% in size
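Parental KB-3-1 viability, qHTS format: 72 h compound exposure, 37 °C; CellTiter-Glo; media-only wells and DMSO plates as controls; concentration-effect fits on corrected data.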
MCF10A rerep – A quantitative high throughput screen for small molecules that induce DNA re-replication in MCF 10a normal breast cells | 2.9% of 350,000 active | MCF 10A DNA re-replication, Hoechst nuclear intensity, 48 h | Potency, µM (titrated, usually from 46.1 µM), for inactives: at the highest dose activity, positive = re-replication, usual class: activators | AID 624296, 2012; note: % of control where 0% means no effect; nearly all actives have a fitted effect of over 50% in size
SW480 rerep – A quantitative high throughput screen for small molecules that induce DNA re-replication in SW480 colon adenocarcinoma cells. SW480 DNA re-replication, Hoechst DNA content imaging, 48 h. Potency, µM (highest dose often 46.1 µM), for inactives: at the top dose re-replication activation, usual class: activators. 1.8% of 340,000 active. AID 624297, 2012; note: % of control where 0% means no effect; nearly all actives have a fitted effect of over 55% in size
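Hoechst fluorescence of nuclei (405 nm excitation, 500-530 nm emission) measured by plate-scanning imager after 48 hr compound exposure at 37 C; re-replication scored as increased number of nuclei with elevated intensity.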
Active calls of the source: *; i = inactive; ? = inconclusive; . = not tested or not shown; [ ] = remark or other dose. Calls come from the whole dose curve; as a rule, active = well fitted curve in the direction sought with a large enough effect; inconclusive = small, poorly fitted or top-dose-only effect, or another doubt; inactive = no such curve, though single readings can be large; an effect the other way counts as inactive or inconclusive. Potency is the fitted concentration of half-maximal effect.

SMILES	VP16 counter	RORgamma inh	KB-V1 MDR tox	KB-3-1 tox	MCF10A rerep	SW480 rerep
CC(C)COc1ccc(CNC(=S)NCc2ccccc2)cc1	17.8µM*	7.08µM*	?	i	?	?
COc1ccc(CCNC(=O)C(=O)NCC2OCCN2S(=O)(=O)c2ccc(OC)c(OC)c2)cc1OC (stereo not given)	-4.5%	14.7%	i	i	0.5%	-0.1%
CCCC(=O)N(Cc1cc(=O)[nH]c2ccccc12)c1ccc(C)cc1C	-1.3%	26.0%	i	i	-15.6%	13.7%
O=C(c1ccc(NS(=O)(=O)c2cccc(C(F)(F)F)c2)cc1)N1CCCC1	-13.8%	36.5%	.	.	-0.5%	-3.3%
Cc1cccc(N2CC(c3nc4ccccc4n3CCC3CCCCC3)CC2=O)c1 (stereo not given)	.	.	i	?	.	.
CC12CCC(=O)N1C(C(=O)Nc1nc3c(F)cc(F)cc3s1)CS2 (stereo not given)	3.55µM*	-30.6%	i	i	?	-8.5%
CSC1=C(C#N)C(c2ccc(Cl)cc2)C2=C(CC(C)(C)CC2=O)N1 (stereo not given)	-4.0%	29.0%	20.6µM*	?	?	20.6%
CCCCc1ccc(NC(=S)NCc2ccc(OC)cc2)cc1	?	3.98µM*	i	i	1.5%	29.6%
CC(=O)OCC(=O)[C@]1(O)C(C)CC2C3CCC4=CC(=O)C=C[C@@]4(C)[C@]3(F)C(O)C[C@@]21C (stereo not given in full)	0.1%	32.5%	.	.	.	.
CCc1ccc([C@@H]2C[C@H]3[C@@H](CN2S(=O)(=O)c2ccc(C)cc2)C(=O)C[C@@H](c2ccc(Cl)cc2)N3S(=O)(=O)c2ccc(C)cc2)cc1	.	.	i	i	.	.
Cc1ccc2c(c1)NC(=O)CC(c1ccccc1)=N2	-6.9%	-35.4%	i	i	-2.4%	0.9%
COc1ccc(C(=O)Cn2c(=N)n(C)c3ccccc32)cc1	8.8%	-12.0%	i	i	3.1%	-1.6%
Oc1c(I)cc(I)c2cccnc12	4.47µM*	2.51µM*	?	i	?	?
NC(=S)NNc1ccnc2cc(Cl)ccc12	-3.1%	?	?	i	7.8%	-13.5%
CC(C)Cn1c(-c2ccc(Br)o2)n[nH]c1=S	?	6.31µM*	i	i	0.8%	-3.0%
COc1cccc(NC(=O)CN(C)C(=O)CSc2ccc3c(c2)OCCO3)c1	.	.	20.6µM*	i	-1.4%	-2.3%
Clc1ccc(-c2nnc(CSc3nnc(-c4cccs4)n3Cc3ccccc3)o2)cc1	17.8µM*	?	?	?	?	2.4%
Cc1ccc(NC(=S)N2CC(C)OC(C)C2)cc1C (stereo not given)	?	15.8µM*	i	i	2.6%	4.7%
CCN(CC)C(=O)C1=C(C)Nc2nc3ccccc3n2C1c1cccc(Cl)c1 (stereo not given)	.	.	i	i	.	.
COc1ccc(S(=O)(=O)Nc2ccc(Cc3ccncc3)cc2)cc1OC	7.94µM*	?	?	?	10.2%	-2.9%
C=CCn1c(COc2ccc3c(c2)CCCC3)nnc1SCC(=O)Nc1cccc(SC)c1	-4.0%	35.1%	14.6µM*	?	18.8%	4.2%
Cc1ccc2[nH]c(CSc3nnc(NC(=O)COc4ccc(F)cc4)s3)cc(=O)c2c1	.	.	i	i	.	.
CCn1c(NCc2cc(Br)ccc2NS(=O)(=O)c2ccc(C)cc2)nc2ccccc21	-6.8%	22.4%	18.4µM*	?	-3.8%	4.0%
CCc1ccccc1N(C)S(=O)(=O)c1ccc2c(c1)C(C)(C)C(=O)N2C	.	.	i	i	.	.
CCC(CO)NC(=O)C(=O)Nc1c2c(nn1-c1ccc(F)cc1)CSC2 (stereo not given)	.	.	i	i	.	.
SMILES	VP16 counter	RORgamma inh	KB-V1 MDR tox	KB-3-1 tox	MCF10A rerep	SW480 rerep
CCCCCCCC(=O)NNC(=O)c1c(O)c2ccccc2n(CC)c1=O	0.2%	-11.9%	18.4µM*	?	?	?
COC(=O)c1ccc2c(=O)n(CCCCCC(=O)N3CCN(c4cccc(C)c4C)CC3)c(=O)[nH]c2c1	.	.	i	i	.	.
CCC(=O)Nc1ccc(S(=O)(=O)Nc2cccc(C)c2)cc1OC	-12.9%	40.6%	18.4µM*	?	?	6.5%
CC(=O)Nc1ccccc1OCc1cc(=O)n2c(C)csc2n1	.	.	i	i	.	.
COc1cccc(CNC(=O)[C@@H]2CCCN2C(=O)[C@@H]2CCCN2S(=O)(=O)c2ccc(OC)c(C)c2)c1	.	.	i	i	.	.
COC(=O)c1cccc(NC(=S)Nc2cccc(Cl)c2C)c1	?	?	i	i	-4.3%	0.7%
Cc1cccn2cc(CSc3ccccc3N)nc12	-23.5%	?	13µM*	i	2.6%	2.1%
COc1ccccc1-c1cc(NC=O)c2ncc(-c3ccc(S(C)(=O)=O)cc3)n2c1	.	.	16.4µM*	13µM*	.	.
O=C(Nc1nccs1)c1cc(-c2ccccn2)nc2c(Cl)cccc12	6.31µM*	5.01µM*	?	i	16.2%	4.9%
COc1ccc(-c2c(-c3ccsc3)oc3c2C(O)CCC3)cn1 (stereo not given)	.	.	i	i	.	.
NC(=O)NNC1=Nc2cccc3cccc1c23	-10.8%	-34.6%	i	i	-0.7%	-1.8%
Oc1ccc2c(c1)OCC1(O)Cc3cc(O)c(O)cc3C21 (stereo not given)	5.62µM*	0.708µM*	i	?	14.7%	?
CNC(=S)NCc1ccc2[nH]c(C)cc2c1	2.2%	-30.0%	i	i	0.3%	-31.3%
Cc1nc2cccnc2n1C1CCN(S(C)(=O)=O)CC1	.	.	i	i	.	.
CC(=O)c1ccc(OC2C=CC(C#Cc3ccc(Br)cc3)OC2CO)cc1 (stereo not given)	0.5%[10 µM]	21.3%[10 µM]	.	.	.	.
O=C(O)CCCN1C(=O)/C(=C\c2ccc(-c3nc4ccccc4s3)o2)SC1=S	-4.4%	-3.3%	i	i	?	23.1µM*
Cn1c(C(c2cc3ccccc3n2C)c2cc3ccccc3n2C)cc2ccccc21	.	.	?	18.4µM*	.	.
c1cncc(N=c2scc(-c3cccc4ccccc34)n2CCCn2ccnc2)c1	1.1%	?	11.6µM*	i	25.7%	2.0%
CCOc1ccc(-n2c(-c3ccco3)n[nH]c2=S)cc1	?	2.82µM*	i	i	-1.9%	-4.2%
O=C(c1ccccc1)N1N=C(C(F)(F)F)CC1(O)c1ccccc1O (stereo not given)	12.6µM*	8.91µM*	?	?	?	8.7%
